Read-out in one assay: CD69, CD69 (gene 969)
Briefly: BSK_SAg_CD69: BioMAP Diversity Plus: SAg Assay for CD69 Biomarker Activity (AID 2283089).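 On AC50: cell surface CD69 protein quantified by ELISA with fluorescence detection.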 The note with it: primary human HUVEC with PBMC; actives raise or lower the signal. In short, it runs like this: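 Primary human vascular co-culture (umbilical vein endothelium with peripheral blood mononuclear cells) exposed to test chemical for 24 h. CD69 levels quantified by fluorescence ELISA; DMSO served as negative control for bidirectional fitting.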

Read-out in assay [1]: Monocyte Chemoattractant Protein-1 (MCP1), CCL2 (gene 6347)
Briefly: BSK_SAg_MCP1: BioMAP Diversity Plus: SAg Assay for Monocyte Chemoattractant Protein-1 (MCP1) Biomarker Activity (AID 2283090). As to conditions: primary human HUVEC with PBMC; actives raise or lower the signal. In short, it runs like this:
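MCP-1 levels in the endothelial–PBMC SAg co-culture were quantified by ELISA at 24 h post-dosing; both increases and decreases versus DMSO scored. Cytotoxicity monitored by SRB total protein in parallel cultures.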

Read-out in assay [2]: E-selectin (Homo sapiens) (UniProt P16581)
Kind of assay: BSK_SAg_Eselectin: BioMAP Diversity Plus: SAg Assay for Eselectin Biomarker Activity (AID 2283091). As to conditions: primary human HUVEC with PBMC; actives raise or lower the signal. An outline of the steps:
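Human umbilical vein endothelial cells co-cultured with peripheral blood mononuclear cells, SAg system. E-selectin is measured by ELISA 24 h after dosing and fitted bidirectionally against DMSO. Cytotoxicity is checked by SRB staining of parallel cultures.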

Read-out in assay [3]: Monokine induced gamma interferon (MIG), CXCL9 (gene 4283)
Kind of assay: BSK_SAg_MIG: BioMAP Diversity Plus: SAg Assay for Monokine induced gamma interferon (MIG) Biomarker Activity (AID 2283092). As to conditions: primary human HUVEC with PBMC; actives raise or lower the signal. In short, it runs like this:
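Endothelial cells and PBMC were co-cultured, exposed to test chemicals, and sampled 24 h later. MIG was measured by ELISA, and responses were fitted in both directions relative to DMSO.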

A short description of assay [4]: BSK_SAg_PBMCCytotoxicity: PBMC Cytotoxicity Assessment in the BioMAP Diversity Plus: SAg Assay (AID 2283093).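 Further: PBMC viability measured as Alamar Blue reduction fluorescence at 546/580 nm; fitted both ways against DMSO so a hit may be loss or gain of signal.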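 On AC50: PBMC superantigen activated with SEB plus TSST-1 one hour after compound addition.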 The note with it: primary human HUVEC with PBMC. In short, it runs like this:
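Compound added to 75,000 PBMC/well for 1 h; SEB and TSST-1 then added at 20 ng/mL final each; 90 h incubation; Alamar Blue 6 h; read 546/580 nm ex/em. Activity fitted bidirectionally relative to DMSO baseline.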

Read-out in assay [5]: Interleukin-8 (IL8), CXCL8 (gene 3576)
Briefly: BSK_SAg_IL8: BioMAP Diversity Plus: SAg Assay for Interleukin-8 (IL8) Biomarker Activity (AID 2283094). As to conditions: primary human HUVEC with PBMC; actives raise or lower the signal. An outline of the steps:
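In this co-culture of human umbilical vein endothelium with peripheral blood mononuclear cells, IL-8 is assayed by ELISA at 24 h. DMSO serves as baseline for bidirectional curve fitting.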

The nature of assay [6]: BSK_SAg_Proliferation: Cell Proliferation Assessment in the BioMAP Diversity Plus: SAg Assay (AID 2283095).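 Further: relative cell number as total protein by SRB absorbance in sub-confluent culture.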 As to conditions: primary human HUVEC with PBMC. In short, it runs like this: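 Readout is SRB-stained protein (560 nm) in a primary human HUVEC and PBMC co-culture; sub-confluent cultures are read at 96 h. Activity is fitted bidirectionally using DMSO as baseline.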

Assay [7] in a line: BSK_SAg_SRB: Viability Assessment in the BioMAP Diversity Plus: SAg Assay (AID 2283096).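 Further: cells read one day after compound addition; hits may be either gain or loss of signal compared with DMSO.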 The note with it: primary human HUVEC with PBMC. In short, it runs like this:
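Total protein by sulforhodamine B staining, 24 h after dosing, in HUVEC–PBMC co-culture; DMSO-referenced bidirectional fitting.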

In assay [8] the target is human CYP19A1, CYP19A1 (gene 1588) (UniProt P11511). Briefly: NVS_ADME_hCYP19A1: NovaScreen (NVS) CYP450-related Enzyme Activity (ADME) Assay for human CYP19A1 (AID 2283098; active means hit-call score of the fitted dose curve at least 0.9, where 1 is the maximum). As to the method: NVS_ADME_hCYP19A1 is a biochemical, single-readout assay that uses extracted gene-proteins in a cell-free assay. Measurements were taken 0.5 hour after chemical dosing in a 384-well plate.NVS_ADME_hCYP19A1 is one of one assay component(s) measured or calculated from the NVS_ADME_hCYP19A1 assay. It is designed to make measurements of enzyme activity, a form of enzyme reporter, as detected with fluorescence intensity signals by Fluorescence technology.Data from the assay component NVS_ADME_hCYP19A1 was analyzed into 1 assay endpoint. This assay endpoint, NVS_ADME_hCYP19A1, was analyzed in the positive analysis fitting direction relative to Acetonitrile as the negative control and baseline of activity. Using a type of enzyme reporter, loss-of-signal activity can be used to understand changes in the enzymatic activity as they relate to the gene CYP19A1. Furthermore, this assay endpoint can be referred to as a primary readout, because this assay has produced multiple assay endpoints where this one serves a enzymatic activity function. To generalize the intended target to other relatable targets, this assay endpoint is annotated to the cyp intended target family, where the subfamily is steroidogenesis-related.
(§1) Binding assays used specific radioligands (tritiated, iodinated) with non-radioactive competitive displacement ligands in agonist or antagonist protocols (as indicated) and various reference compounds and inhibitors to titrate specific binding to receptors and transporters. Most enzyme assays (CYPs, kinases, phosphatases, proteases, HDACs) used recombinant protein and specific substrates (fluorescence mostly, some colorimetric and radioactive) and inhibitors, followed by a biochemical separation of substrate and product. All assays for the biochemical HTS were initially run in duplicate at a single concentration (10 uM for CYP450 assays and 25 uM for all others). […] Each assay was run with positive and negative controls, and concurrent controls on every plate. […]

In assay [9] the target is human CYP2D6, CYP2D6 (gene 1565) (UniProt P10635). Briefly: NVS_ADME_hCYP2D6: NovaScreen (NVS) CYP450-related Enzyme Activity (ADME) Assay for human CYP2D6 (AID 2283107; active means hit-call score of the fitted dose curve at least 0.9, where 1 is the maximum). As to the method: NVS_ADME_hCYP2D6 is a biochemical, single-readout assay that uses extracted gene-proteins from insect cells in a cell-free assay. Measurements were taken 1 hour after chemical dosing in a 96-well plate.NVS_ADME_hCYP2D6 is one of one assay component(s) measured or calculated from the NVS_ADME_hCYP2D6 assay. It is designed to make measurements of enzyme activity, a form of enzyme reporter, as detected with fluorescence intensity signals by Fluorescence technology.Data from the assay component NVS_ADME_hCYP2D6 was analyzed into 1 assay endpoint. This assay endpoint, NVS_ADME_hCYP2D6, was analyzed in the positive analysis fitting direction relative to Acetonitrile as the negative control and baseline of activity. Using a type of enzyme reporter, loss-of-signal activity can be used to understand changes in the enzymatic activity as they relate to the gene CYP2D6. Furthermore, this assay endpoint can be referred to as a primary readout, because this assay has produced multiple assay endpoints where this one serves a enzymatic activity function. To generalize the intended target to other relatable targets, this assay endpoint is annotated to the cyp intended target family, where the subfamily is xenobiotic metabolism.
as §1

The structures appear in SMILES notation. “And” between values parts separate entries of the source, which are not always exact repeats. Identical values can stand only once. Results filed as inconclusive are left out. The source made the active and inactive calls. How the source made its calls, unless noted: active means hit-call score of the fitted dose curve at least 0.9, where 1 is the maximum; inactive means score below 0.9.

Chain of E-selectin (Homo sapiens) (P16581 whole entry, looked up): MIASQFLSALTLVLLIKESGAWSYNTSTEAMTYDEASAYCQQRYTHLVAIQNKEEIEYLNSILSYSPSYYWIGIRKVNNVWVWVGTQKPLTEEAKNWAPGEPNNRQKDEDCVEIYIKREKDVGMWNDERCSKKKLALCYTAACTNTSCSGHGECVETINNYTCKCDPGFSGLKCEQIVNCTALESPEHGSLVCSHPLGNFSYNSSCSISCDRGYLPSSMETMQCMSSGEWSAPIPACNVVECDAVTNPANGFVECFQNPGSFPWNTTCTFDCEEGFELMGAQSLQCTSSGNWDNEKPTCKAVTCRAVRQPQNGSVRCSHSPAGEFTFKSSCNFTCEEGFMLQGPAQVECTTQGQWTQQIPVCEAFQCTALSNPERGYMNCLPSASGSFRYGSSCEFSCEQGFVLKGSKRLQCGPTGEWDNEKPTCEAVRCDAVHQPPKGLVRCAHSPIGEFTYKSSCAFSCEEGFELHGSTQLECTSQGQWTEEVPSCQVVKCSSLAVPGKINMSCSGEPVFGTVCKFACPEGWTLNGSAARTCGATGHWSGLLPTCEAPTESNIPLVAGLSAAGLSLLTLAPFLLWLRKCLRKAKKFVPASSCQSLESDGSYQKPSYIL
Chain of human CYP19A1, CYP19A1 (gene 1588) (P11511 whole entry, looked up): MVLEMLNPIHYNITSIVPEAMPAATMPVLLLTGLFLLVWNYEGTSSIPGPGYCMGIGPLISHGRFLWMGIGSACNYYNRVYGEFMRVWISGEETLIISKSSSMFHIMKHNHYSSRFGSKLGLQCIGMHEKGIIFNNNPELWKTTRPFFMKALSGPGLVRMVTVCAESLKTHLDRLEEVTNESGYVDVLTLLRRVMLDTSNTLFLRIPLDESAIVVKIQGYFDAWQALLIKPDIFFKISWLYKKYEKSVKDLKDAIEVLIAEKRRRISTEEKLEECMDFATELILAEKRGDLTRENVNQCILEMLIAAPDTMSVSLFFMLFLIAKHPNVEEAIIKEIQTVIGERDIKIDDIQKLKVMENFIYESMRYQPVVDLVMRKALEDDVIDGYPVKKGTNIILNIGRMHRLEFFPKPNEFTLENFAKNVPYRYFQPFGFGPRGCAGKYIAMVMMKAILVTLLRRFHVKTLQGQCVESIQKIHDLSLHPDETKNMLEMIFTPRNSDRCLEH
Chain of human CYP2D6, CYP2D6 (gene 1565) (P10635 whole entry, looked up): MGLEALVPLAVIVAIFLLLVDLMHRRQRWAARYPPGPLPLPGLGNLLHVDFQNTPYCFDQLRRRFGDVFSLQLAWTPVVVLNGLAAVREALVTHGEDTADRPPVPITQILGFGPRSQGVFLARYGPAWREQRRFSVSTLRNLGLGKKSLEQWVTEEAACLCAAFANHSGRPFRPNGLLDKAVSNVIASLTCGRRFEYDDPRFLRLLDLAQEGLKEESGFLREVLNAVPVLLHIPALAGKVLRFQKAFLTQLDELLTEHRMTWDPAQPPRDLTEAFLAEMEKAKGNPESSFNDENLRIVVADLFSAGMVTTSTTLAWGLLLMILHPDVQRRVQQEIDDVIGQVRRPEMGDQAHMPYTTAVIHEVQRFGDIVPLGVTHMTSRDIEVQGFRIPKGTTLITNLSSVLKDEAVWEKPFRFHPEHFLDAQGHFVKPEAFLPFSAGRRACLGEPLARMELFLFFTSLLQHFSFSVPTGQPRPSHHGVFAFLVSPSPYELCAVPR

In the case of `O=C1CCCN1CCO`, the outcome with CD69, CD69 (gene 969) is “inactive”; in assay [1], “inactive”; in [2], “inactive”; in assay [3], “inactive”; in assay [4] it was “inactive”; in assay [5], “inactive”. For the same compound, the result in assay [6] and in assay [7] was inactive.

For `CCCCCCCC/C=C\CCCCCCCC(=O)O`, the result in [8] was inactive.

Take `CO[Si](OC)(OC)c1ccccc1`: the outcome with CD69, CD69 (gene 969) was “inactive”; in [1] it was “inactive”; in assay [2], “inactive”; in assay [3], “inactive”; in [4] it was “inactive”; in assay [5], “inactive”. Further, the outcome in assay [6] and in assay [7] was inactive.

On to `CCCCCCCCCCCCCCCC[N+](C)(C)CC`, for which the AC50 was 1.78 µM (active) with CD69, CD69 (gene 969); 2.24 µM (active) in [1]; 2.77 µM (active) in assay [2]; 3.51 µM (active) in assay [3]; 1.94 µM (active) in assay [4]; 9.75 µM (active) in assay [5]. Further, the AC50 is 314 nM (active) in [6], 1.69 µM (active) in assay [7] and 0.536 µM (active) in assay [9].

Regarding `CCOC(=O)c1ccccc1C(=C1C=C(Br)C(=O)C(Br)=C1)c1cc(Br)c(O)c(Br)c1`, the AC50 was 15.1 µM (active) and 15.6 µM (active) with CD69, CD69 (gene 969); 20.7 µM (active) and 21 µM (active) in [1]; 20.1 µM (active) and 18.8 µM (active) in assay [2]; 22.2 µM (active) and 23 µM (active) in [3]; 19 µM (active) and 18 µM (active) in [5]; 18.3 µM (active) and 20.1 µM (active) in assay [6]. Also, in assay [7], the AC50 is 21.1 µM (active) and 18.9 µM (active). The outcome in assay [4] was inactive.

Turning to `CC(=O)[C@H]1[C@H](C#N)C[C@H]2[C@@H]3CC=C4C[C@@H](O)CC[C@]4(C)[C@H]3CC[C@@]21C`, the compound was classed as inactive in assay [8].

Regarding `c1ccc2c(c1)ccc1ncccc12`, the outcome in the assay with CD69, CD69 (gene 969) is “inactive”; in [1], “inactive”; in [2], “inactive”; in assay [3] it was “inactive”; in assay [4], “inactive”; in assay [5], “inactive”. Further, in assay [6], the result was inactive. Also, the AC50 in [7] is 28.1 µM (active).

For `c1ccc2c(c1)ccc1cc3c(ccc4ccccc43)cc12`, the outcome with CD69, CD69 (gene 969) was “inactive”; in [1], “inactive”; in assay [2] it was “inactive”; in [3], “inactive”; in assay [4], “inactive”; in [5], “inactive”. The result in assay [6] and in assay [7] was inactive.

`CCCCNc1ccc(NCCCC)c2c1C(=O)c1ccccc1C2=O`: the outcome in the assay with CD69, CD69 (gene 969) is “inactive”; in assay [1], “inactive”; in [2], “inactive”; in assay [3] it was “inactive”; in assay [4], “inactive”; in [5], “inactive”. For the same compound, the result in assay [6] and in assay [7] was inactive.

In the case of `C=CC(=O)OCC(Br)CBr` (stereo not given), the AC50 with CD69, CD69 (gene 969) was 10.2 µM (active); in assay [1] it was 24.8 µM (active); in assay [2] it was 8.13 µM (active); in assay [3], 20 µM (active); in assay [4] it was 6.05 µM (active); in assay [5], 6.6 µM (active). Besides, the AC50 was 1660 nM (active) in assay [6] and 34.1 µM (active) in assay [7].

In the case of `c1ccc(-c2ccccn2)nc1`, the outcome is “inactive” with CD69, CD69 (gene 969); “inactive” in assay [1]; “inactive” in assay [2]; “inactive” in assay [3]; “inactive” in [4]; “inactive” in assay [5]. The result in [6] and in assay [7] was inactive.

The AC50 is the midpoint of the concentration-response curve, whichever way the signal moves.

These data come from PubChem BioAssay (EPA / NIEHS).
